Source: PubChem BioAssay (NCATS)
Records with an inconclusive call do not appear. A call without a number means that no potency is given here. Values without a mark were called inactive. Active and inactive are the calls of the source. The call rests on the fitted dose curve; in most records, active means well fitted curve in the direction sought with a large enough effect; inconclusive means small, poorly fitted or top-dose-only effect, or another doubt; inactive means no such curve, though single readings can be large; an effect the other way counts as inactive or inconclusive.

What was measured:
[1] = target: Rap guanine nucleotide exchange factor 3 (Homo sapiens) (UniProt O95398); assay: Confirmatory qHTS for antagonist of cAMP-regulated guanine nucleotide exchange factor 3 (EPAC1) (AID 1645880); settings: EPAC1 Rap1B-BODIPY-GDP exchange, fluorescence; activity, negative = inhibition: at 115 µM (top of the series); further: nearly all actives have a fitted effect of over 55% in size; further: potency means the concentration at half of the fitted maximal effect
In short: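 Nucleotide exchange uses 100 nM EPAC1, 250 nM RAP1B-BODIPY-GDP and 50 uM GDP, with compounds in a concentration-titration series. After 5 min at room temperature, fluorescence (480 nm ex/540 nm em) is read every 5 min for 30 min. Data are normalized to control ATA and DMSO.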

[2] = target: Rap guanine nucleotide exchange factor 3 (Homo sapiens) (UniProt O95398); assay: Confirmatory qHTS for agonist of cAMP-regulated guanine nucleotide exchange factor 3 (EPAC1) (AID 1645881); further: nearly all actives have a fitted effect of over 75% in size; further: potency means the concentration at half of the fitted maximal effect;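 on activation: EPAC1 catalysed release of BODIPY-GDP from Rap1B seen as fluorescence loss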
[3] = target: Rap guanine nucleotide exchange factor 4 (Homo sapiens) (UniProt Q8WZA2); assay: Confirmatory qHTS for antagonist of cAMP-regulated guanine nucleotide exchange factor 4 (EPAC2) (AID 1645885); further: nearly all actives have a fitted effect of over 25% in size; further: potency means the concentration at half of the fitted maximal effect
[4] = target: Rap guanine nucleotide exchange factor 3 (Homo sapiens) (UniProt O95398); assay: Counterscreen qHTS for antagonist of cAMP-regulated guanine nucleotide exchange factor 3 (EPAC1) (AID 1645888);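 further: fluorescence loss as bound BODIPY-GDP is released from Rap1B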
In short: (§1)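 Rap1B-BODIPY-GDP 250 nM + GDP 50 uM; cpds 7-pt, final 9.74 nM–152 uM (activator mode) or from 7.32 nM upwards (inhibitor mode); RT; FI 480/540 nm at 5 and 30 min, then ± cAMP, reread.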

[5] = target: Rap guanine nucleotide exchange factor 3 (Homo sapiens) (UniProt O95398); assay: Counterscreen qHTS for agonist of cAMP-regulated guanine nucleotide exchange factor 3 (EPAC1) (AID 1645889); further: nearly all actives have a fitted effect of over 40% in size; further: potency means the concentration at half of the fitted maximal effect
In short: as §1

Sequence of Rap guanine nucleotide exchange factor 4 (Homo sapiens) (Q8WZA2 whole entry, looked up): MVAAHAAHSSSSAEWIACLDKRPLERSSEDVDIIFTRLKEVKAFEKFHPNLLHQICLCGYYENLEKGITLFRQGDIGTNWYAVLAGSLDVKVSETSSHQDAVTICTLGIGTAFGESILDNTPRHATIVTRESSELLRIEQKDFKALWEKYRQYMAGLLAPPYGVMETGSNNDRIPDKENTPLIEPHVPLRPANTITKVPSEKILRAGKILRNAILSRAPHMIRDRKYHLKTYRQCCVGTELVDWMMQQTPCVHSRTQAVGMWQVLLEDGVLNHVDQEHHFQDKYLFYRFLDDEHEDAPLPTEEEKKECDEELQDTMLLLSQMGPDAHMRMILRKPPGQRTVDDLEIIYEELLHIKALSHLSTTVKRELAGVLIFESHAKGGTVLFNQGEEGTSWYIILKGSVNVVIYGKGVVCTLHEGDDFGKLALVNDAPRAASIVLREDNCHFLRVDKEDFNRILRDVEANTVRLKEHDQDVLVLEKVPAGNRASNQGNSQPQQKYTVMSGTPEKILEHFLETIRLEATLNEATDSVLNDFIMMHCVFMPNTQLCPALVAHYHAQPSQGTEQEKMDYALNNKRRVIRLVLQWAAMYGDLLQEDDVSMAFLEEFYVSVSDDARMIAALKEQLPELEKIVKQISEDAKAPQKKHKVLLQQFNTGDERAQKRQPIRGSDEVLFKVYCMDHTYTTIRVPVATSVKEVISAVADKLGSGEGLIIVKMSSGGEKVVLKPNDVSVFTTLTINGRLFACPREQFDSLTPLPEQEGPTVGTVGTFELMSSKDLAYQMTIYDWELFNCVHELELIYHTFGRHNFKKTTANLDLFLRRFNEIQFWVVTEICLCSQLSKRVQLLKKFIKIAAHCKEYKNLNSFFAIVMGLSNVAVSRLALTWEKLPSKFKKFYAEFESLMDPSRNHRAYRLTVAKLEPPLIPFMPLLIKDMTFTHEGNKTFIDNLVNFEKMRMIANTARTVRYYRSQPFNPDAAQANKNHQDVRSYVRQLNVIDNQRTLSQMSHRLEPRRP
Sequence of Rap guanine nucleotide exchange factor 3 (Homo sapiens) (O95398 whole entry, looked up): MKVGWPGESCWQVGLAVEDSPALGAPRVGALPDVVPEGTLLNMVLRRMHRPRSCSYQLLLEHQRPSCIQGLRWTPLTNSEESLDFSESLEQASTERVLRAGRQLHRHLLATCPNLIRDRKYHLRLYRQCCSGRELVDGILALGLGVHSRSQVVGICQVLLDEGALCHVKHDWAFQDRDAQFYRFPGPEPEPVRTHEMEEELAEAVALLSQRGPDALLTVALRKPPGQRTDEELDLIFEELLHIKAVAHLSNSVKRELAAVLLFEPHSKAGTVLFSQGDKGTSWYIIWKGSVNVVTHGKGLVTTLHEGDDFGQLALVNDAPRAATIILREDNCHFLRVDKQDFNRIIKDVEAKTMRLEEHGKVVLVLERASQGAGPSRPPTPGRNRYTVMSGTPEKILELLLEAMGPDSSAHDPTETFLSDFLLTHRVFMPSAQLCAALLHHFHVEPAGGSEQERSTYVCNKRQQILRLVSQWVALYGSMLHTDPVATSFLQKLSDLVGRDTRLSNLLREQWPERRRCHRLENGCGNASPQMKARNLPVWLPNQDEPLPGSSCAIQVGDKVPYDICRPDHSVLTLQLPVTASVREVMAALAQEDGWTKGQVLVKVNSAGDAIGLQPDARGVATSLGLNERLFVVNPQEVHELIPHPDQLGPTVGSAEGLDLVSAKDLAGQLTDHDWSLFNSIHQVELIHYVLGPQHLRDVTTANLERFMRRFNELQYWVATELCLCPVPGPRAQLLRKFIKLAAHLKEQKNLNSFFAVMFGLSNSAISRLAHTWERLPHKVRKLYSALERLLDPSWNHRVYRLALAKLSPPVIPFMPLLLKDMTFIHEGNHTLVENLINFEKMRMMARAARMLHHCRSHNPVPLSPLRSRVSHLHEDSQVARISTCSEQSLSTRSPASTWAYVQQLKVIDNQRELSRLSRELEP

SMILES | Potency [1] | Potency [2] | outcome [3] | Potency [4] | Potency [3] | Potency [5] | activity change, negative = inhibition [4] | activation [5]
CCc1ccc(CNC(=O)Cn2nc(C)n3c(cc4cc(C)ccc43)c2=O)cc1 | inactive | inactive | inactive [at 12.7 µM] | inactive | – | – | – | –
Cc1ccc(NC(=O)N2CC3CCCN3c3ccccc32)cc1Cl (configuration not stated) | inactive | inactive | – | inactive | inactive | – | – | –
COc1cc(/C=N/NC(=O)c2cc(O)cc(O)c2)ccc1OC(=O)c1ccccc1 | 33.8 µM (active) | inactive | – | inactive | 3.38 µM (active) | – | – | –
COc1ccc(CCNC(=O)CCCn2c(SCC(N)=O)nc3cc4c(cc3c2=O)OCO4)cc1OC | inactive | inactive | inactive [at 12.7 µM] | inactive | – | – | – | –
Cc1cccc(Cn2c(-c3cccs3)nc3ccccc32)c1 | inactive | inactive | – | inactive | inactive | – | – | –
CCOc1ccc(NC(=O)CSc2nc(-c3cccc(Cl)c3)nc3c2Cc2c(CO)cnc(C)c2O3)cc1 | inactive | inactive | – | inactive | inactive | – | – | –
CCOC(=O)c1cc2c(=O)n3ccccc3nc2n(C(C)C)c1=NC(=O)c1cc2ccccc2o1 | 75.7 µM (active) | inactive | – | inactive | inactive | inactive | – | –
O=S(=O)(Nc1ccccc1N1CCCCC1)c1cccs1 | inactive | inactive | – | inactive | 19 µM (active) | – | – | –
Cc1nnc(N2CCC(C(=O)NC3CCCCC3)CC2)c2nn(-c3ccccc3)c(C)c12 | inactive | inactive | – | inactive | inactive | inactive | – | –
O=C1/C(=C\c2cccc(O)c2O)SC(=S)N1Cc1ccccc1 | 75.7 µM (active) | inactive | – | inactive | inactive | – | – | –
c1ccc(NN(Cc2ccccn2)c2ccccc2)cc1 | inactive | inactive | – | inactive | inactive | – | – | –
CCn1c2ccccc2c2cc(NC(=O)c3ccc(=O)oc3)ccc21 | inactive | 112 µM (active) | inactive [at 12.7 µM] | inactive | – | – | – | –
COc1cc(SC)ccc1C(=O)NC1CCCc2ccccc21 (configuration not stated) | inactive | inactive | – | inactive | 30.1 µM (active) | – | – | –
CC(=O)c1cccc(NC(=O)Cn2cc(C(=O)c3cccc(Cl)c3)c(=O)c3ccc(C)nc32)c1 | inactive | inactive | inactive [at 12.7 µM] | inactive | – | – | – | –
Cc1ccc(-c2noc(-c3nnn(CC(=O)Nc4cc(Cl)ccc4C)c3N)n2)cc1 | inactive | inactive | inactive [at 12.7 µM] | inactive | – | – | – | –
O=C(N/N=C\c1c(O)ccc2ccccc12)c1ccc(S(=O)(=O)N2CCCCC2)cc1 | inactive | 44.7 µM (active) | – | – | inactive | – | -15.1% [at 30.8 µM] | –
N#CC(C#N)=C1C=C2C=C(N3CCOCC3)CCC2CC1 (configuration not stated) | inactive | 44.7 µM (active) | – | inactive | 37.9 µM (active) | – | – | –
O=S(=O)(Nc1ccccc1N1CCCCC1)c1ccccc1 | inactive | inactive | – | inactive | inactive | – | – | –
O=C(Nc1ccccc1N1CCCCC1)C1=COCCO1 | inactive | inactive | – | inactive | inactive | – | – | –
CC(NC(=O)c1ccc(Br)s1)c1ccncc1 (configuration not stated) | inactive | inactive | – | inactive | inactive | – | – | –

SMILES | Potency [1] | Potency [2] | outcome [3] | Potency [4] | Potency [3] | Potency [5] | activity change, negative = inhibition [4] | activation [5]
COC(=O)c1cc2sccc2n1Cc1ccccc1 | inactive | inactive | – | inactive | inactive | 44.7 µM (active) | – | –
CCC(C)Cn1c(COc2ccc(OC)cc2)nc2ccccc21 (configuration not stated) | inactive | inactive | – | inactive | inactive | inactive | – | –
CC(=O)N1CCN(C(=O)c2[nH]c(C(F)(F)F)nc2-c2ccccc2)CC1 | inactive | inactive | – | inactive | inactive | inactive | – | –
CCOC(=O)Nc1ccccc1C(=O)Nc1cc(C)cc(C)c1 | inactive | inactive | – | inactive | inactive | 0.631 µM (active) | – | –
CCn1nc(C)c(C(=O)Nc2cc(Oc3ccc(Cl)cc3)cc([N+](=O)[O-])c2)c1C | inactive | inactive | – | inactive | inactive | inactive | – | –
C=CCN1C(=O)/C(=C/C=C2/N(CC)c3ccc(S(=O)(=O)N(C)C)cc3N2CC)SC1=S | inactive | inactive | – | – | inactive | – | -11.8% [at 30.8 µM] | 14.5% [at 30.8 µM]
CC(=O)C1=CCC(c2cccc(Cl)c2)N(S(=O)(=O)c2ccc(C)cc2)C1 (configuration not stated) | inactive | inactive | – | inactive | inactive | inactive | – | –
Cc1ccc([N+](=O)[O-])cc1NC(=O)CN(C1CCCCC1)S(=O)(=O)c1ccc(Cl)cc1 | inactive | inactive | – | inactive | 8.49 µM (active) | inactive | – | –
O=S(=O)(c1ccc(Br)c2ccccc12)N1CCCC1 | inactive | inactive | – | inactive | inactive | inactive | – | –
O=C(C(=Cc1ccccc1)c1ccccc1)c1ccccc1 | inactive | inactive | – | inactive | inactive | inactive | – | –
CCOc1ccccc1NC(=O)N1CCC(N2CCN(Cc3ccccc3)C(=O)C2=O)CC1 | inactive | inactive | inactive [at 12.7 µM] | inactive | – | inactive | – | –
O=c1onc(-c2ccccc2)n1-c1cc(Cl)cc(Cl)c1 | inactive | inactive | – | inactive | inactive | inactive | – | –
CCN(CC)CCOC(=O)c1ccc(NC(=O)c2nn(-c3ccc(C)cc3)c(=O)c3c2c2ccccc2n3C)cc1 | 42.6 µM (active) | inactive | inactive [at 12.7 µM] | inactive | – | inactive | – | –
CCN(CC(=O)NCc1cccs1)C(=O)c1ccc(S(=O)(=O)Nc2ccccc2)cc1 | inactive | inactive | – | inactive | inactive | inactive | – | –
Cc1cccc(NC(=O)CC2C(=O)OCCN2Cc2ccccc2)c1 (configuration not stated) | inactive | inactive | – | inactive | inactive | inactive | – | –
COc1ccc(N2CCN(CC(O)COc3ccc(C(C)C)c(C)c3)CC2)cc1 (configuration not stated) | inactive | inactive | – | inactive | inactive | inactive | – | –
Nc1ccc2c(O)cc(S(=O)(=O)O)cc2c1 | 4.26 µM (active) | inactive | – | inactive | inactive | inactive | – | –
CCOc1ccc(NC2c3ccccc3C(=O)N2Cc2ccco2)cc1 (configuration not stated) | inactive | inactive | – | inactive | inactive | inactive | – | –
COC(=O)NCc1c(C)nn(-c2ccccc2)c1-n1cccc1 | inactive | inactive | – | inactive | inactive | inactive | – | –
O=C1C=C(c2ccccc2Oc2ccccc2)C[C@@H](c2ccc3c(c2)OCO3)C1 | inactive | inactive | – | inactive | inactive | inactive | – | –

SMILES | Potency [1] | Potency [2] | outcome [3] | Potency [4] | Potency [3] | Potency [5] | activity change, negative = inhibition [4] | activation [5]
Cc1ccc(C)c(Oc2nnnn2-c2ccccc2)c1 | inactive | inactive | – | inactive | inactive | inactive | – | –
CC(=O)Nc1ccc(/C(C)=N/NC(=O)c2ccc(COc3ccccc3Cl)o2)cc1 | inactive | inactive | – | – | inactive | – | 0.248% [at 30.8 µM] | 15.7% [at 30.8 µM]
COc1cc([N+](=O)[O-])ccc1-c1ccc(/C=C2\C(=O)ON=C2c2ccccc2)o1 | 19 µM (active) | inactive | – | inactive | inactive | inactive | – | –
O=C(c1ccccc1Br)N(Cc1ccco1)Cc1ccco1 | inactive | inactive | – | inactive | inactive | inactive | – | –
COc1ccc2c(Cl)c(C(=O)N/N=C3\CCCC(=O)C3)sc2c1 | inactive | inactive | – | inactive | 30.1 µM (active) | 39.8 µM (active) | – | –
CCN(CC)CC#CCOC(c1ccccc1)c1ccccc1 | inactive | inactive | – | inactive | 37.9 µM (active) | inactive | – | –
N#CC1=C2N=C(N)c3c(sc4c3CCCCC4)N2C2=C(C(=O)CCC2)C1c1ccccc1 (configuration not stated) | inactive | inactive | – | inactive | inactive | inactive | – | –
CC(C)COc1ccc(C(=O)Nc2cc(-c3ccccc3)no2)cc1 | inactive | inactive | – | inactive | inactive | inactive | – | –
COC(=O)c1c(SC)nc2ccccc2c1OCc1ccccc1Cl | inactive | inactive | – | inactive | inactive | inactive | – | –
Oc1[nH]c2ccccc2c1N=Nc1ccccc1F | inactive | inactive | – | inactive | inactive | 11.2 µM (active) | – | –
O=C1COc2ccc(C(=O)COC(=O)c3ccc4ccccc4n3)cc2N1 | 75.7 µM (active) | inactive | – | inactive | inactive | inactive | – | –
CCOc1ccc(-c2cccc(NC(=O)c3ccco3)c2)nn1 | inactive | inactive | – | inactive | 84.9 µM (active) | inactive | – | –
COc1ccc(N=Nc2nc3ccc(Br)cc3n2C)cc1 | inactive | inactive | – | inactive | inactive | 50.1 µM (active) | – | –
COc1cc(CN2C(=O)C(C)ON=C2c2ccccc2F)cc(OC)c1 (configuration not stated) | inactive | inactive | – | inactive | inactive | inactive | – | –
COc1ccc(C(=O)Nc2ccc(NC(=O)c3cccs3)cc2)cc1OC | inactive | inactive | – | inactive | inactive | inactive | – | –
Cc1ccc(-n2nc3c(=O)n(CCCC(=O)NCc4ccc(F)cc4)nc(C)c3c2C)cc1 | inactive | inactive | inactive [at 12.7 µM] | inactive | – | inactive | – | –
Nc1nc2ccccc2n1S(=O)(=O)c1ccc([N+](=O)[O-])cc1 | inactive | inactive | – | inactive | inactive | inactive | – | –
Cc1ccc2nc(SCC(=O)c3c(N)n(C4CC4)c(=O)[nH]c3=O)[nH]c2c1 | inactive | inactive | – | inactive | inactive | inactive | – | –
